# Pf Dd2 growth – inhibitors of Plasmodium falciparum Dd2 growth. hit rate 2.3% among 94,000. P. falciparum Dd2 growth, SYBR Green, 72 h; stronger effect = lower value. AID 1159554. activity change, % at 10 µM; in the data active means activity change below about -80%; inconclusive means no clear call, values can overlap the other calls
# T cruzi growth-1 – blocks T. cruzi growth in NIH3T3 culture; T. cruzi beta-gal in NIH3T3, GalScreen luminescence, 90 h; inhibition, % at 8.34 µM; hit rate 5.9% among 77,000; AID 624255;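 active means mean inhibition above about 93%, with at least 55% of replicates each passing it, limit read from the data, passing the limit was not always enough; inconclusive means only one of those two conditions holds; inactive means neither condition holds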
# C diff HTS – C. difficile growth inhibition; Clostridium difficile clinical isolate growth, OD600, 24 h; stronger effect = lower value; hit rate 0.25% among 86,000; growth activity, negative = inhibition, % at 16 µg/mL (by protocol);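 active means mean growth activity at or below -80% and every replicate also at or below -80%; inconclusive means mean at or below -80% but some replicate above -80%; inactive means mean growth activity above -80%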;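 further: 0% = DMSO wells and -100% = levofloxacin 16 µg/mL wells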
# T cruzi growth-2 – Trypanosoma cruzi proliferation inhibition; T. cruzi beta-gal in NIH3T3, GalScreen luminescence, 90 h; inhibition, % at 8.35 µM; shares compounds with T cruzi growth-1; hit rate 72% among 5,600; AID 651739;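 active means mean replicate inhibition above about 95% and at least 55% of replicates individually reaching it, limit read from the data; inconclusive means only one of the two criteria is met; inactive means neither criterion is met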
# T cruzi growth-3 – blocks T. cruzi growth in NIH3T3 host cells; T. cruzi beta-gal in NIH3T3, GalScreen luminescence, 90 h; shares compounds with T cruzi growth-1; hit rate 21% among 5,600; inhibition, % at 2.09 µM; AID 651740;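 active means mean inhibition above about 95%, with at least 55% of replicates also reaching it, limit read from the data; inconclusive means meets just one of the two conditions; inactive means meets neither condition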;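 further: plate controls were neutral control median for no effect and positive control median for full effect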
# NIH3T3 tox – cytotoxicity in mouse NIH/3T3 fibroblasts; shares compounds with T cruzi growth-1; NIH/3T3 viability, CellTiter-Glo ATP luminescence, 90 h; cytotoxicity (signal decrease), % at 8.35 µM; hit rate 14% among 5,600; AID 651742;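 active means mean signal decrease across replicates above about 35% based on untreated-well scatter, with enough replicates individually passing, limit read from the data; inconclusive means no rule stated though some were filed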;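 further: 0% = median of neutral control wells and 100% = median of positive control wells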
# 3T3 cytotox 2 – NIH/3T3 (mouse) viability loss. AID 651744. NIH/3T3 viability, CellTiter-Glo ATP luminescence, 90 h. inhibition, % at 24.9 µM. shares compounds with T cruzi growth-1. hit rate 56% among 5,600;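 active means mean loss of cell viability signal at or above a set limit, and enough replicates individually reaching it; inconclusive means meets only the mean limit or only the replicate share; inactive means meets neither condition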;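 further: 0% = median of neutral control wells and 100% = median of positive control wells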
# Starred values were filed as active, the others as inactive; u = inconclusive; x = not tested or not shown. Most compounds without a hit are left out; they make up all but 6.8% or so of the library.
SMILES,Pf Dd2 growth,T cruzi growth-1,C diff HTS,T cruzi growth-2,T cruzi growth-3,NIH3T3 tox,3T3 cytotox 2
C[C@H]1CN([C@@H](C)CO)C(=O)c2ccccc2-c2ccccc2CO[C@@H]1CN(C)S(=O)(=O)c1cccc(C#N)c1,-44,47,-6,x,x,x,x
O=[N+]([O-])c1cccc(/C=C/CO)c1,x,x,-31,x,x,x,x
C[C@@H]1CN([C@@H](C)CO)S(=O)(=O)c2ccc(C#Cc3ccccc3)cc2O[C@H]1CN(C)S(C)(=O)=O,-76,68,-9,x,x,x,x
N#C[C@H]1[C@H](c2ccc(C#CC3CCCC3)cc2)[C@@H](CO)N1C(=O)Nc1ccc(F)cc1,-38,93,6,x,x,x,x
C[C@@H]1CN([C@H](C)CO)C(=O)c2cccc(NC(=O)Nc3ccc(F)cc3)c2O[C@H]1CN(C)Cc1ccc(Cl)c(Cl)c1,2,16,x,x,x,x,x
O=C(NCC[C@@H]1CC[C@H](NS(=O)(=O)c2ccc(Cl)cc2)[C@@H](CO)O1)Nc1ccc(F)cc1,-2,x,-1,x,x,x,x
Cc1ccc(S(=O)(=O)Nc2ccc3c(c2)C(=O)N([C@@H](C)CO)C[C@@H](C)[C@@H](CN(C)S(=O)(=O)c2cn(C)cn2)O3)cc1,-26,14,2,x,x,x,x
COc1ccccc1-c1ccc2c(c1)[C@@H]1[C@@H](CCN1C(=O)C1CCOCC1)[C@H](CO)N2,-23,97*,-8,102*,72,-23,-30
CN(C)C(=O)c1cccc(-c2ccc3c(c2)[C@@H]2[C@@H](CCN2C(=O)C2CCOCC2)[C@@H](CO)N3)c1,4,94,0,x,x,x,x
C[C@H]1CN([C@@H](C)CO)C(=O)c2cccc(NC(=O)C3CC3)c2O[C@H]1CN(C)C(=O)Nc1ccc2c(c1)OCO2,-26,32,-4,x,x,x,x
COc1ccc(CNC(=O)C[C@H]2C[C@@H]3c4cc(NC(=O)CN(C)C)ccc4O[C@@H]3[C@H](CO)O2)cc1,20,-40,0,x,x,x,x
C[C@@H]1CN([C@H](C)CO)C(=O)c2cccc(NC(=O)c3ccncc3)c2O[C@@H]1CN(C)Cc1ccc2c(c1)OCO2,-2,32,1,x,x,x,x
O=C(C[C@H]1CC[C@H]2[C@@H](COC[C@@H](O)CN2Cc2ccc(Oc3ccccc3)cc2)O1)N1CCN(c2ccccc2)CC1,-76,127*,60,101*,57,-32,104*
Cc1noc(C)c1S(=O)(=O)N(C)C[C@@H]1OCCCC[C@H](C)Oc2ccc(NC(=O)Nc3ccc(C(F)(F)F)cc3)cc2C(=O)N([C@H](C)CO)C[C@@H]1C,-35,104*,-6,105*,113*,18,8
O=C(C[C@@H]1C[C@@H]2c3cc(NC(=O)Cc4ccncc4)ccc3O[C@@H]2[C@@H](CO)O1)NCC1CC1,27,1,2,x,x,x,x
CN(C)C(=O)c1cccc(-c2ccc3c(c2)[C@@H]2[C@@H](CCN2C(=O)c2ccncc2)[C@@H](CO)N3C)c1,-7,69,2,x,x,x,x
COCC(=O)N1CC[C@H]2[C@H](CO)Nc3ccc(-c4ccc(C#N)cc4)cc3[C@H]21,-22,74,-3,x,x,x,x
C[C@@H]1CN([C@@H](C)CO)C(=O)c2cc(C#CC3CCCC3)cnc2O[C@@H]1CN(C)S(=O)(=O)c1cccc(F)c1,-58,104*,3,96*,72,29,75*
CC1C=NC(S(=O)(=O)N2CC[C@@H]3[C@@H](CO)N(C)c4ccc(-c5cccc(F)c5)cc4[C@@H]32)=N1 (stereo partly drawn),7,103*,-15,104*,86,19,-7
C[C@@H](O)C#Cc1ccc([C@H]2[C@@H](CO)N3CCCCN(C(=O)c4ccc(F)cc4)C[C@@H]23)cc1,4,103*,-4,46,30,-14,14
COc1ccc(NC(=O)N[C@H]2CC[C@@H](CCNC(=O)c3ccccc3F)O[C@H]2CO)cc1,-13,7,3,x,x,x,x
C[C@@H]1CN([C@@H](C)CO)S(=O)(=O)c2ccc(C#CCC3CCCC3)cc2O[C@H]1CN(C)C(=O)CN(C)C,-60,122,-2,x,x,x,x

# Bioassay records: PubChem BioAssay, Broad Institute
